# An excerpt weighted towards active compounds, which were near 11% of everything screened.
# IMPase inh – qHTS Assay for Identifying the Cell-Membrane Permeable IMPase Inhibitors; inhibition (IP1 accumulation), % at 46.1 µM; AID 901, 2007; CHO-M1 cells, IP1 accumulation, HTRF TR-FRET ratio; 120,000 tested, under 10 active; active means well fitted curve in the direction sought with a large enough effect in the signal ratio, not every such curve was filed as active; inconclusive means small, poorly fitted or top-dose-only effect, or a change in a side signal; inactive means no such curve, though single readings can be large or run the other way; the % refers to the signal ratio;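 further: cells stimulated with carbachol in lithium chloride buffer; higher means more IMPase inhibition seen as more IP1 and lower FRET ratio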
#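 Cellular IMPase inhibition is scored as a rise in cytosolic IP1, detected by competitive TR-FRET between d2-labelled IP1 and a europium anti-IP1 antibody. M1-expressing CHO cells were stimulated with carbachol for 30 min at 37C, with lithium (50 mM LiCl) present in the buffer.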
# PNC assembly inh – High Content Assay for Compounds that inhibit the Assembly of the Perinucleolar Compartment; PC3M PTB-GFP, PNC prevalence imaging, 16 h; active compounds read low; activity change (PNC), negative = inhibition, % at 10 µM; hit rate 3.1% among 140,000; AID 2417, 2010;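 active means readout at or below -70, meaning at least 70% loss of cells showing the perinucleolar compartment, a nuclear body marking cancer cells; inconclusive means readout between -30 and a set limit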
#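 Compounds are pinned in duplicate onto adhered PC3M cells stably expressing GFP-tagged PTB and incubated 16 h at 37 C. Cells are then fixed, nuclei stained with Hoechst, and PNC-positive cells counted.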
# HPGD inh – qHTS Assay for Inhibitors of HPGD (15-Hydroxyprostaglandin Dehydrogenase) | AID 894, 2007 | 15-hydroxyprostaglandin dehydrogenase [NAD(+)] (Homo sapiens), P15428 | Potency, µM, actives largely listed as inhibitors | purified HPGD, NADH fluorescence kinetic, PGE2 substrate | hit rate 4.3% among 150,000
#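 20 nM HPGD preincubated 15 min at room temperature with compound in 50 mM Tris-HCl pH 8, 0.01% Tween 20. Started with 1 mM NAD+ and 30 uM prostaglandin E2; NADH fluorescence (360/450 nm) read 5 times over 30-s intervals, last minus first.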
# IMPase Li inh – qHTS Assay for Identifying the Cell-Membrane Permeable IMPase Inhibitors: Potentiation with Lithium. Potency, µM (doses to about 59.4 µM), actives largely listed as inhibitors. CHO-M1 cells, IP1 TR-FRET (IP-One), carbachol + lithium. AID 1457, 2008. hit rate 0.35% among 210,000; active means well fitted inhibition curve with a large enough effect; inconclusive means small, poorly fitted or top-dose-only effect; inactive means no such curve, though single readings can be large or run the other way;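 further: IP1 builds up when IMPase is blocked and the TR-FRET signal falls; nearly all actives have a fitted effect of over 50% in size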
#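 Readout is a homogeneous TR-FRET IP1 immunoassay (Ex 320, Em 665 and 620), where raised cytosolic IP1 lowers signal. Cells were CHO-M1 treated 30 min at 37C with test compounds plus a little lithium; AC50 values came from Hill-equation fitting.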
# ALDH1A1 inh – qHTS Assay for Inhibitors of Aldehyde Dehydrogenase 1 (ALDH1A1) | Aldehyde dehydrogenase 1A1 (Homo sapiens), P00352 | Purified ALDH1A1, NADH fluorescence, propionaldehyde substrate | Potency, µM (series often up to 75.3 µM), most hits filed as inhibitors | hit rate 7.3% among 220,000 | AID 1030, 2008
# Target sequence (P00352 whole entry, looked up): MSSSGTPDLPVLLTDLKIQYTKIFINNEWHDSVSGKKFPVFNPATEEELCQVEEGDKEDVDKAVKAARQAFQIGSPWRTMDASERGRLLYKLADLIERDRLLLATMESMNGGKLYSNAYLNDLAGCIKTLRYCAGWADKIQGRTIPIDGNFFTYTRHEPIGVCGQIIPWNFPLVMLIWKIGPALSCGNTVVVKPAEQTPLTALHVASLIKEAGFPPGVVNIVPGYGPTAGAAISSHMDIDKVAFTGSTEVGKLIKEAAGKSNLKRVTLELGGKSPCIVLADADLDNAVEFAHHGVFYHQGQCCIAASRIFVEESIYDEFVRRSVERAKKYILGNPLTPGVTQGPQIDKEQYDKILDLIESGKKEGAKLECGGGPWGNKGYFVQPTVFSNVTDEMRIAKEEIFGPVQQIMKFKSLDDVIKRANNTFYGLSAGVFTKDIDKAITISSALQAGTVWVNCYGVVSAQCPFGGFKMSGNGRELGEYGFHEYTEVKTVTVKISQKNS
# Numbers stand for hits; – = inactive; ? = inconclusive; · = no result shown; [ ] = another dose, or the depositor's remark. Unless noted, the call rests on the fitted dose curve; in most records, active means well fitted inhibition curve with a large enough effect (not every such curve was filed as active); inconclusive means small, poorly fitted or top-dose-only effect, or another doubt; inactive means no such curve, though single readings can be large or run the other way.
SMILES,IMPase inh,PNC assembly inh,HPGD inh,IMPase Li inh,ALDH1A1 inh
O=C(NS(=O)(=O)c1ccc(F)cc1)O[C@@H]1C(=O)c2cc(Br)ccc2O[C@H]1c1ccc2c(c1)OCO2,·,·,–,–,?
O=C(NCc1cccnc1)c1ccc(Cl)cc1[N+](=O)[O-],–,?,–,–,–
CN(C)CCOc1nc(-c2ccccc2)nc2c1oc1ccccc12,–,?,–,–,–
O=[N+]([O-])c1ccccc1/C=C/C=N/n1c(-c2ccccc2)n[nH]c1=S,·,–,7.1µM,–,?
NC(=O)CSc1nccn1Cc1ccccc1,·,·,·,–,10µM
CCCSc1nnc2[nH]c(=O)cc(N)n12,–,–,–,–,–
CCC(C)Nc1nnnc2c1sc1nc3c(cc12)COC(C)(C)C3 (configuration not stated),·,·,·,–,10µM
CC(=O)N1CCc2c(sc(NC(=O)C3CC3)c2-c2nc3ccccc3s2)C1,–,?,?,–,?
COc1ccc(Cl)cc1-n1c(C)ccc1C,·,–,–,–,–
COc1ccccc1N1CCN(CC2CN3C(=O)N(C)c4ccccc4C3=N2)CC1 (configuration not stated),·,·,·,–,–
O=C(O)NCc1ccccc1 (tested in a mixture with another compound),·,·,–,–,–[13.5 µM]
COc1ccc(Cl)cc1NC(=O)COC(=O)CNC(=O)c1ccc([N+](=O)[O-])c(C)c1,·,–,–,–,–
O=C(c1ccc(Cl)cc1)c1c[nH]c(C(=O)NNc2ccccc2)c1,·,·,·,–,20µM
N#Cc1ccccc1CN1C(=O)S/C(=C/c2cccn2-c2ccc(C(=O)O)cc2)C1=O,–,?,28µM,–,0.5µM
CN(Cc1ccccc1)c1ncnc(N)c1[N+](=O)[O-],·,·,·,–,–
Cc1cc(C(=O)NC2CCCCC2)c(C)n1-c1ccc(F)cc1,–,?,4.5µM,–,14µM
CCc1c(C(=O)N/N=C/c2ccc(C)o2)csc1C,?,?,?,–,?
N#CC(c1ccccc1)N(CCCCl)C(=O)c1ccccc1 (configuration not stated),–,?,–,–,–
O=C(CSc1ccccn1)c1ccc(F)cc1,–,?,25µM,–,?
O=C1CCCC1C(O)c1ccc2ccccc2c1 (configuration not stated),·,·,–,–,–
COc1cc2c(cc1NC(=O)CSCC(=O)O)oc1ccccc12,–,-126.9,?,–,?
COC(=O)c1cccc(NS(=O)(=O)c2ccc(OC)c(OC)c2)c1C,–,-84,–,–,–
CC1CCCC(C)N1/N=C/C=C/c1ccccc1[N+](=O)[O-] (configuration not stated),·,·,·,–,3.5µM
C=CCNC(=O)c1ccc2nccnc2c1,–,?,16µM,–,–
CCCOc1ccc(-c2nc3ccccc3c(=O)o2)cc1,–,·,·,·,·
SMILES,IMPase inh,PNC assembly inh,HPGD inh,IMPase Li inh,ALDH1A1 inh
NNC(=O)c1ccc(Cn2cc(Cl)cn2)o1,·,·,·,·,–
COc1cc(CNn2c(C)n[nH]c2=S)cc(Cl)c1OCc1ccccc1,–,–,16µM,–,28µM
CCOc1cc(CNc2ccc(C(=O)O)cc2)ccc1OCc1ccccc1,–,·,·,·,·
COc1cc(/C=N/n2c(C)n[nH]c2=S)ccc1OCc1ccc(F)cc1,·,–,2.8µM,–,?
Cc1cccc(NCCC#N)c1,·,-134,–,–,–
O=C(CNC(=S)N(Cc1ccccc1)Cc1cccnc1)NCc1ccccc1,·,·,·,–,18µM
CCOC(=O)N1CCC2(CC1)C(C#N)=C(N)Oc1c2c(C)nn1-c1cccc(Cl)c1,–,–,–,–,12.6µM
O=C(Nc1ccccc1Cc1ccccc1)c1ccccc1NS(=O)(=O)c1ccc(Cl)s1,·,–,–,–,–
COc1ccc(NC(=O)CSc2nnc(-c3cccs3)n2C)cc1OC,–,–,–,–,–
COc1ccc(Nc2nc(NN)nc(C)c2[N+](=O)[O-])cc1,·,·,·,–,?
CC1(C)CC(=O)C(C=NCCN2CCN(C(=O)C34CC5CC(CC(C5)C3)C4)CC2)=C(O)C1,–,–,–,–,7.9µM
COc1cc(CNC(C)C)c(Br)cc1OC1CCCC1,·,·,·,–,–
O=C(NCc1ccco1)C(=O)NCC(c1ccco1)N1CCOCC1 (configuration not stated),·,·,·,–,–
Oc1c(C(c2cccs2)N2CCN(c3ccccc3)CC2)ccc2cccnc12 (configuration not stated),–,?,1.8µM,–,2µM
Cc1c(NC(=O)c2ccc(Br)o2)cccc1-c1nc2ccccc2o1,–,·,·,·,·
COc1ccc(OCCNC(=O)c2ccccc2OCC(=O)N2CCCCC2)cc1,–,?,–,–,3.5µM
S=C(Nc1ccccc1)Nc1ccccc1C#Cc1ccccc1,·,·,?,–,18µM
O=C(Nc1ccc(NC(=O)c2cccs2)cc1)c1ccc(Cl)cc1,–,·,·,·,·
CC(C)[C@H](Nc1ccc(S(=O)(=O)N2CCOCC2)cc1[N+](=O)[O-])C(=O)OCC(N)=O,·,–,–,–,18µM
CC1(C)C(=O)C(c2ccccc2)=C2CN3C(=O)N(CCc4ccccc4)C(=O)C3(Cc3ccc(C(F)(F)F)cc3)C=C21 (configuration not stated),·,·,–,–,–
CCCOC(=O)CSC1=C(C#N)C(c2ccccc2Cl)CC(=O)N1 (configuration not stated),–,–,–,–,?
COc1ccc(NC(=O)/C=C/C(=O)O)c([N+](=O)[O-])c1,·,·,·,·,19µM
O=C(OCn1nnc2ccccc2c1=O)c1ccc2ncsc2c1,–,–,25µM,–,?
CCOC(=O)C1=C(CSc2nc(C)ccc2C#N)OC(N)=C(C#N)C1c1cccc(OC)c1OC (configuration not stated),–,?,–,–,28µM
Cc1ccc(S(=O)(=O)N/N=C/c2cc(Br)c(C)o2)cc1,–,–,–,–,5.6µM
CC(OC(=O)c1cccs1)C(=O)NCc1ccco1 (configuration not stated),–,?,–,–,–
N#CCCS(=O)(=O)c1nnnn1-c1ccccc1,–,?,?,–,0.447µM
